Assay results as given in the supplement of paper PMC5919970.
Where a name gives a salt, the structure may show the parent alone. In all, about 2,000 compounds were measured (“fractional viability relative to vehicle”: median about 0.92, lowest 2% from about 0.11 on). The list comes from a sample in which the lowest values are over-represented; it also holds similar structures and randomly drawn compounds.

Tested on: TYKNU
Test: fractional viability relative to vehicle; TYKNU is a high-grade serous ovarian cancer line; higher = less growth inhibition
Conditions: 72 h, genotype: OPA1 knockout (sgOPA1 #2)
Summary of the method: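 TYKNU control cells or lentiCRISPRv2 knockout derivatives were plated at 500 cells per well in duplicate into drug-stamped 384-well plates holding a ~2100-compound library at 2 or 10 μM. Culture was in RPMI 1640 with 10% FBS at 37 °C in 5% CO2, with 72 h of drug treatment. Viability was measured by Cell Titer Glo luminescence, and the averaged duplicate treatment wells were normalised to duplicate control wells at the same plate position.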

Row | SMILES | fractional viability (2uM) | fractional viability (10uM)
1 | C[C@H](Nc1ncnc2[nH]cnc12)c1cc2ccc(F)cc2nc1-c1ccccn1 | 0.879 | 0.836
2 | COCC[n+]1c2c(n(Cc3cnccn3)c1C)C(=O)c1ccccc1C2=O [YM155 (Sepantronium Bromide)] | 0.06 | 0.0555
3 | CN1CCCN(C(=O)c2cccc(-c3ccc(/C=C4/C(=O)Nc5ccc(Cl)cc54)o3)c2)CC1 | 0.132 | 0.0251
4 | Cc1cc(Nc2ncc(Cl)c(Nc3ccccc3S(=O)(=O)C(C)C)n2)c(OC(C)C)cc1C1CCNCC1 | 0.376 | 0.0286
5 | NC(=O)c1nc(F)cnc1O [Favipiravir (T-705)] | 0.744 | 0.765
6 | CN1CCN(Cc2ccc(Nc3ncc(Cl)c(Nc4ccccc4S(=O)(=O)N(C)C)n3)cc2)CC1 | 0.451 | 0.421
7 | O=C(NNc1nc2cc(F)ccc2n2cccc12)c1cnccn1 | 0.576 | 0.643
8 | CC(C)(C)c1ccc(S(=O)(=O)/C=C/C#N)cc1 | 0.357 | 0.0658
9 | Cc1cc(C(N)=O)ccc1-n1c(CCC(=O)O)ccc1-c1ccc(-n2ccnc2)cc1 | 0.877 | 0.84
10 | CC(C)(Cc1ccc2ccccc2c1)NC[C@@H](O)COc1cccc(Cl)c1C#N | 1.06 | 0.0653
11 | C=C1C(=O)O[C@@H]2/C=C(\C)CC/C=C(\C)CC[C@@H]12 [Costunolide] | 1.15 | 0.522
12 | O=C(CCCCCCC(=O)Nc1ccc([C@H]2O[C@@H](CSc3nc(-c4ccccc4)c(-c4ccccc4)o3)C[C@@H](c3ccc(CO)cc3)O2)cc1)NO [Tubacin] | 1.06 | 0.628
13 | COc1cccc(-n2c(=O)[nH]c3cc(Cl)n(-c4ccc(-c5cccc(OC)c5O)cc4)c3c2=O)c1 | 0.827 | 0.807
14 | COc1cc(/C=C/C(=O)N2CCC=CC2=O)cc(OC)c1OC [Piperlongumine] | 0.31 | 0.085
15 | COc1cc2c(cc1OC)CC(=O)N(CCCN(C)C[C@H]1Cc3cc(OC)c(OC)cc31)CC2 [Ivabradine HCl] | 1.02 | 0.967
16 | COc1cc(/C=C/C(=O)N2CCN(CC(=O)N3CCCC3)CC2)cc(OC)c1OC [Cinepazide maleate] | 0.929 | 0.991
17 | Cc1cc(Nc2ccc(NC(=O)c3ccc(Nc4ccnc5ccccc45)cc3)cc2)nc(N)n1 | 0.043 | 0.0318
18 | CN(C)c1ccc(C(=C2C=CC(=[N+](C)C)C=C2)c2ccc(N(C)C)cc2)cc1 [Crystal Violet] | 0.323 | 0.0953
19 | CNC(=O)[C@@H](NC(=O)[C@H](CC(C)C)[C@H](O)C(=O)NO)C(C)(C)C [Marimastat(BB-2516)] | 0.952 | 0.73
20 | Clc1ccc(C(Cn2ccnc2)OCc2ccc(Sc3ccccc3)cc2)c(Cl)c1 (centres undefined) [Fenticonazole Nitrate] | 0.933 | 0.911
21 | CCC[C@H](Nc1nc(-c2ccc(NC(=O)NCC)c(OC)c2)ncc1C)c1cccnc1 [CYT997 (Lexibulin)] | 0.378 | 0.361

Row | SMILES | fractional viability (2uM) | fractional viability (10uM)
22 | CCO[C@@H]1OC(=O)C[C@@H]1NC(=O)[C@@H]1CCCN1C(=O)[C@@H](NC(=O)c1ccc(N)c(Cl)c1)C(C)(C)C | 0.969 | 0.919
23 | CN1CCC(COc2cnc(-c3cccc(Cn4nc(-c5cccc(C#N)c5)ccc4=O)c3)nc2)CC1 | 0.78 | 0.216
24 | CCC[C@H](N[C@H]1CCc2cc(F)cc(F)c2C1)C(=O)Nc1cn(C(C)(C)CNCC(C)(C)C)cn1 | 0.786 | 0.87
25 | C#CC[C@H](c1nc2cc(Cl)ccc2c(=O)n1Nc1ccccc1)N(CCCN)C(=O)c1cccc(Cl)c1F | 0.562 | 0.0443
26 | Cc1ccc(Nc2nccc(N(C)c3ccc4c(C)n(C)nc4c3)n2)cc1S(N)(=O)=O [Pazopanib] | 1.14 | 0.605
27 | C1=N/C2=N/c3ccc(OCCN4CCCC4)c(c3)COC/C=C/COCc3cccc(c3)C(=C1)N2 [Pacritinib (SB1518)] | 0.318 | 0.0734
28 | CCCCC(C=O)NC(=O)C(CC(C)C)NC(=O)C(CC(C)C)NC(C)=O (centres undefined) | 0.8 | 0.939
29 | Cc1ccc([N+](=O)[O-])cc1S(=O)(=O)N(C)/N=C/c1cnc2ccc(Br)cn12 | 0.428 | 0.422
30 | N[C@H]1CC[C@H](N[C@@H]2C[C@H]2c2ccccc2)CC1 | 0.794 | 0.89
31 | Cc1cccc(-c2[nH]c(C(C)(C)C)nc2-c2ccc3c(c2)OCO3)n1 | 1.2 | 0.682
32 | CNC(=O)c1ccccc1Oc1nc(Nc2cc(OC)c(OC)c(OC)c2)ncc1Br | 0.717 | 0.828
33 | CC1(C)C=C(CN2C/C(=C\c3ccc(F)cc3)C(=O)/C(=C/c3ccc(F)cc3)C2)C(C)(C)N1O | 0.837 | 0.79
34 | COc1cc(OC)c(C(=O)CCCN2CCCC2)c(OC)c1 [Buflomedil HCl] | 0.851 | 0.685
35 | O=C1c2ccccc2C(=O)c2c1ccc(O)c2O [Alizarin] | 1.19 | 0.838
36 | N#CC(=C(/N)Sc1ccccc1N)/C(C#N)=C(\N)Sc1ccccc1N | 1.36 | 1.25
37 | NC(=O)c1cccc2[nH]c(-c3ccc(C4CCCN4)cc3F)nc12 (centres undefined) | 0.735 | 0.788
38 | NC(=O)c1ccc(N(C(N)=O)c2c(F)cccc2F)nc1-c1ccc(F)cc1F | 1.19 | 1.05
39 | CC1(C)CC(=O)c2c(C(F)(F)F)nn(-c3ccc(C(N)=O)c(N[C@H]4CC[C@H](O)CC4)c3)c2C1 | 0.668 | 0.574
40 | CC(=O)c1cc([N+](=O)[O-])c(Sc2cccc(Cl)c2Cl)s1 | 0.895 | 0.2
41 | Cc1cc(C)c(CNC(=O)c2cc(-c3ccc(N4CCN(C)CC4)nc3)cc3c2c(C)cn3C(C)C)c(=O)[nH]1 | 0.878 | 0.945
42 | Clc1ccc(NN=C(c2ccccc2)c2ccccn2)nc1 | 0.229 | 0.0582
